Screening data (PubChem)
Sampled rows, rich in hits. Any-hit rate of the full collection: about 22%.
E-sel TNF inh = TNF alpha driven E-selectin expression inhibition; HUVEC TNFa-induced E-selectin immunofluorescence, high content; inhibition, % at 2 µM; 120,000 compounds, 0.71% hits; AID 1246;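 active means inhibition above the batch mean plus 3 SD, and confirmed as a hit on visual image review, cut at about 43% in these data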;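 further: 0% = TNF-stimulated DMSO wells and 100% = unstimulated control wells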
CYP2C9 act = CYP2C9 (human) activation; P11712; recombinant CYP2C9, luciferin-H conversion, luminescence; hits give high values; factor 1 = untreated enzyme, 0 = blocked; activation factor at 5 µM; 96,000 compounds, 1.4% hits;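 active means activation factor of 2 or more for CYP2C9 at a 5 µM dose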;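 further: 0 = sulfaphenazole-blocked wells and 1 = vehicle-only wells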
F-actin modifier = alters cytoskeleton assembly in HUVEC cells. HUVEC TNFa F-actin phalloidin imaging, high content. inhibition, % at 2 µM. 91,000 compounds, 0.18% hits;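 active means inhibition above the batch mean plus 3 SD and confirmed as a hit by visual image inspection, cut at about 30% in these data, passing the limit was not always enough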
CYP2C19 activ = increases human CYP2C19 enzyme activity; 96,000 tested, under 10 active; recombinant CYP2C19, luciferin-H EGE luminescence; hits give high values; 0 = fully inhibited enzyme, 1 = untreated enzyme; AID 1025; P33261; activation factor at 5 µM;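 active means activation factor of at least 2 at 5 µM in the primary screen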;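 further: 0 = wells with 2.5 mM tranylcypromine and 1 = vehicle-only wells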
Target sequence (P33261 whole entry, looked up): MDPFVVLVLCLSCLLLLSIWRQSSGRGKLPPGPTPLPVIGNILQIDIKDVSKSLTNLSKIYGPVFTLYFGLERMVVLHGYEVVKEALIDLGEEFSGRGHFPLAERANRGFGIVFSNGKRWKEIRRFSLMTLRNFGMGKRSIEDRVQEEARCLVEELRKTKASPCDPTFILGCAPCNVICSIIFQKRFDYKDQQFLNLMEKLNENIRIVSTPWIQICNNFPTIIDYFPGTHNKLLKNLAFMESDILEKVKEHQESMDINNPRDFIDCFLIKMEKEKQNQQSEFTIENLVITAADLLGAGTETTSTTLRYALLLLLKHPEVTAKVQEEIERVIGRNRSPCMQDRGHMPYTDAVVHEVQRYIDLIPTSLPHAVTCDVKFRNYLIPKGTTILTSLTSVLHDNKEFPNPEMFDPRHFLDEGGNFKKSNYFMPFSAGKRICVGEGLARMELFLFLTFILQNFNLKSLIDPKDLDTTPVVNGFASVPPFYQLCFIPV
CYP2C19 inhib = human CYP2C19 inhibition. P33261. CYP2C19 Supersomes, luciferin-H EGE luminescence, 30 min. inhibition, % at 5 µM. 96,000 compounds, 21% hits;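 active means CYP2C19 inhibition above a set limit at 5 µM in the primary screen, cut at about 50% in these data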;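 further: plate controls were negative control wells for no effect and 2.5 mM tranylcypromine positive control for full effect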
CYP2C9 inh = human CYP2C9 inhibition | 96,000 compounds, 20% hits | P11712 | CYP2C9 Supersomes, luciferin-H conversion, luminescence | inhibition, % at 5 µM;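 active means blocking of liver enzyme CYP2C9 beyond about 50% at 5 µM, limit read from the data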
* = called active by the depositor; . = no result shown.

SMILES	E-sel TNF inh	CYP2C9 act	F-actin modifier	CYP2C19 activ	CYP2C19 inhib	CYP2C9 inh
CCOC(=O)N1CCN(C(=O)COc2ccc(S(=O)(=O)NCC(C)C)cc2C)CC1	11	0.4	.	0.8	18	62*
CN(Cc1ccccc1)C(=S)NC(=O)C1CCCCC1	93*	.	.	.	.	.
COc1cc(Br)c(S(=O)(=O)Nc2c(C)n(C)n(-c3ccccc3)c2=O)cc1OC	-29	1.2	-3	1	-1	-21
Cc1[nH]c2ccccc2c1Cc1nnc(SCc2ccccc2)o1	-1	0.7	3	0.3	69*	27
O=C(O)C1C2C=CC(C2)C1C(=O)NCCc1ccccc1 (stereo not given)	3	0.9	17	1	3	7
Cc1cc(NC(=O)CCl)n(-c2nc3ccccc3s2)n1	6	.	.	.	.	.
CC1=NN(c2ccccc2)C(=O)/C1=C/c1cc2cc(C)ccc2nc1N1CCCCC1	-15	0.2	-24	0.3	67*	81*
COC(=O)c1nn(-c2ccccc2)c(Sc2ccc(Cl)cc2)c1/C=N/O	13	0.5	-1	0.6	37	55*
COCc1cc(C)nc(N2CCN(c3ccccc3)CC2)c1C#N	24	2.4*	.	0.3	69*	-139
COc1ccccc1CN1C(=O)CCC1(C)C(=O)NC1CCCCCC1 (stereo not given)	-9	1.1	2	0.5	47	-14
COc1ccccc1CNC(=O)CSCc1cnn(-c2ccccc2)c1-n1cccc1	6	0.1	7	0	97*	88*
CCn1c(SCC(=O)C(C)(C)C)nnc1-c1cccnc1	-9	1.1	0	1.2	-16	-13
CCCc1nnc(NC(=O)Cn2c(=O)oc3cc(Br)ccc32)s1	-2	0.3	-2	0.8	24	68*
Cc1nn(CC(=O)Nc2ccc(Cl)cn2)c(C)c1[N+](=O)[O-]	29	1.1	-2	0.5	48	-6
CCCSc1nnc(Cn2c(=O)sc3ccccc32)n1-c1ccccc1	.	0.3	2	0.2	82*	68*
Cc1cc(C(=O)COC(=O)C2=NNC(=O)CC2)c(C)n1-c1ccccc1	0	0.7	-22	0.5	50*	32
NC(=O)CSc1nc2cc3c(cc2c(=O)n1CCCC(=O)NCc1ccc2c(c1)OCO2)OCO3	-30	0.3	-2	0.9	7	74*
C=CCn1c(-c2csc3ccccc23)n[nH]c1=S	11	0.2	-28	0.1	93*	78*
Cc1ccc(C)c(OCCOCCN2CC(C)OC(C)C2)c1C (stereo not given)	.	1	-3	0.7	34	0
COc1ccc(C2Nc3ccccc3C(=O)N2Cc2ccco2)cc1COc1ccc([N+](=O)[O-])cc1 (stereo not given)	-18	0	-18	0.6	39	96*
Cc1cc2n(c1)CCn1c(C)ccc1-2	-8	0.3	13	1.1	-5	70*
CCCOC(=O)CSC1=C(C#N)C(c2ccccc2OC)C(C#N)C(=O)N1 (stereo not given)	.	0.6	-4	0.6	38	42
Cc1cc(C(F)(F)F)nc(SCC(=O)Nc2ccccc2)n1	6	1.1	-7	0.1	91*	-14
CCOC(=O)c1c(C)[nH]c(C2=NNC(=Nc3cccc(Cl)c3)SC2)c1C	1	.	.	.	.	.
O=S(=O)(NCCCc1ccccc1)c1ccccc1	8	0.3	8	0	98*	70*
SMILES	E-sel TNF inh	CYP2C9 act	F-actin modifier	CYP2C19 activ	CYP2C19 inhib	CYP2C9 inh
COc1cc(NS(=O)(=O)c2ccc3c(c2)n(C)c(=O)n3C)cc(OC)c1	25	0.2	-2	0.4	59*	84*
O=C(N1CCN(c2ccccc2)CC1)C12CC3CC(CC(C3)C1)C2	-51	0.3	-18	0.2	81*	67*
C[C@@H]1CC[C@@]2(O[C@H](CCO)C[C@@H](O)[C@@H]2O)O1	64*	.	.	.	.	.
Cc1nc(CCN2C(=O)c3ccccc3C2=O)n[nH]1	33	0.9	-1	1	-1	6
Cc1ccnc(N2CCC(C(=O)Nc3ccc(Oc4ccccc4)cc3)CC2)n1	11	0.7	24	1	0	27
CN(C)c1nc(N)nc(CSc2nnnn2-c2ccccc2)n1	12	0.8	.	0.5	52*	17
Cc1cccc(-c2noc(Cc3ccc(Cl)cc3)n2)c1	-23	0.4	-16	0.2	80*	56*
COc1ccc(S(=O)(=O)c2ccc(OC)cc2)cc1	4	1.3	-4	0	99*	-34
OC(CN1CCN(c2ccccn2)CC1)Cn1c2ccccc2c2ccccc21 (stereo not given)	-4	0.5	-6	0.4	57*	54*
COc1ccc2nc(N3CCC(O)CC3)c(C#N)cc2c1	-4	0.8	7	0.4	63*	16
CCCn1c2c(c(O)c(C(=O)NC)c1=O)CCCC2	-15	.	11	.	.	.
Cc1ccc(C2(CC(=O)N3CCCC3)CCOC(C(C)C)C2)cc1 (stereo not given)	-6	1	2	0.8	21	4
COc1ccc(/C=N/NC(=O)c2nonc2C)cc1	.	0.7	-18	0.2	80*	27
Cn1c(=O)c2c(nc(N3CCCCCC3)n2CC(O)COc2ccccc2)n(C)c1=O (stereo not given)	4	0.7	-5	0.9	7	28
CCOC(=O)N1CCN(C(=O)COc2ccc(Br)cc2Cl)CC1	12	0.6	.	0.1	86*	36
c1ccc(CSc2nnc(-c3c[nH]c4ccccc34)o2)cc1	.	1	-15	1.1	-10	0
CCC(CC)NC(=O)CCc1nc2ccccc2c(=O)[nH]1	20	0.9	-4	0.9	8	14
O=c1c2cnn(-c3ccc(F)cc3)c2ncn1Cc1cccnc1	-6	0.8	46	0.5	50*	18
O=c1c2cnn(-c3ccccc3)c2ncn1Cc1ccco1	17	0.5	11	0.7	27	50*
Cc1ccc(C)c2[nH]c(=O)c(C(c3nnnn3Cc3ccccc3)N3CCc4ccccc4C3)cc12 (stereo not given)	19	0.3	24	0.1	85*	73*
COc1ccc(OCCN2C(=O)NC3(CCc4ccccc4C3)C2=O)cc1 (stereo not given)	-6	.	.	.	.	.
COc1cc(OC)c(NC(=O)CCc2ccccc2)cc1Cl	10	1.5	.	0.2	84*	-54
